The source made the active and inactive calls. Rule for the calls: active = hit-call score of the fitted dose curve at least 0.9, where 1 is the maximum; inactive = score below 0.9.
Columns and labels:
Settings in all cases: mRNA level, 48 h; actives raise or lower the signal
[1] = read-out: Nuclear factor NF-kappa-B p105 subunit (Homo sapiens) (UniProt P19838); test: LTEA_HepaRG_NFKB1: Life Technologies and Expression Analysis (LTEA) Assay for Nuclear Factor Kappa B Subunit 1 (NFKB1) using HepaRG (AID 2283521)
Outline: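 Differentiated human HepaRG cells in serum-free induction medium with 0.5% DMSO were exposed for 48 h to eight half-log concentrations, top 100 uM, in duplicate. NFKB1 mRNA measured by Fluidigm TaqMan qRT-PCR, normalised to ACTB, GAPDH and POLR2A; bidirectional fit versus DMSO.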

[2] = read-out: Protein phosphatase 2A (PPP2R4), PTPA (gene 5524); test: LTEA_HepaRG_PPP2R4: Life Technologies and Expression Analysis (LTEA) Assay for Protein phosphatase 2A (PPP2R4) using HepaRG (AID 2283522)
Outline: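 Using HepaRG cultures maintained in 0.5% DMSO, chemicals are tested 48 h at up to 100 uM in duplicate. Induction or suppression of PPP2R4 mRNA, measured by qRT-PCR, is fitted bidirectionally against the vehicle baseline.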

[3] = read-out: Phosphatase and tensin (PTEN), PTEN (gene 5728); test: LTEA_HepaRG_PTEN: Life Technologies and Expression Analysis (LTEA) Assay for Phosphatase and tensin (PTEN) using HepaRG (AID 2283523)
Outline: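 Expression of PTEN is quantified in the human liver line HepaRG following two days of dosing (top concentration 100 uM, half-log dilutions, 0.5% DMSO). Values derive from bidirectional curve fitting relative to DMSO controls.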

[4] = read-out: solute carrier (SLC22A1), SLC22A1 (gene 6580); test: LTEA_HepaRG_SLC22A1: Life Technologies and Expression Analysis (LTEA) Assay for solute carrier (SLC22A1) using HepaRG (AID 2283524)
Outline: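 Transcript induction or suppression of SLC22A1 in human HepaRG cultures is scored after 48 h chemical treatment, with DMSO (0.5%) as baseline for bidirectional fitting. Concentrations span eight half-log points topping at 100 uM.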

[5] = read-out: Pyruvate Dehydrogenase Kinase 4 (PDK4), PDK4 (gene 5166); test: LTEA_HepaRG_PDK4: Life Technologies and Expression Analysis (LTEA) Assay for Pyruvate Dehydrogenase Kinase 4 (PDK4) using HepaRG (AID 2283525)
Outline: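 Eight-point, half-log concentration series (max 100 uM, 0.5% DMSO) applied to differentiated HepaRG cells for 48 h in duplicate. Endpoint: PDK4 mRNA induction or repression by qRT-PCR against DMSO baseline.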

[6] = read-out: NAD(P)H dehydrogenase [quinone] 1 (NQO1), NQO1 (gene 1728); test: LTEA_HepaRG_NQO1: Life Technologies and Expression Analysis (LTEA) Assay for NAD(P)H dehydrogenase [quinone] 1 (NQO1) using HepaRG (AID 2283526)
Outline: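 In this assay, gene expression is read by qRT-PCR after 48 h exposure of HepaRG cells to eight concentrations (max 100 uM, half-log) in 0.5% DMSO. Each chemical runs in duplicate, and activity is scored relative to vehicle.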

[7] = read-out: Nuclear factor erythroid 2-related factor 2 (Homo sapiens) (UniProt Q16236); test: LTEA_HepaRG_NFE2L2: Life Technologies and Expression Analysis (LTEA) Assay for Nuclear factor erythroid 2-related factor 2 (NFE2L2) Transcription Factor using HepaRG (AID 2283527)
Outline: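 Human liver HepaRG line treated in duplicate for 48 h with an eight-point series topping at 100 uM. Gene expression of NFE2L2 by qRT-PCR, bidirectionally fitted against the vehicle control.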

[8] = read-out: succinate dehydrogenase complex iron sulfur subunit B (SDHB), SDHB (gene 6390); test: LTEA_HepaRG_SDHB: Life Technologies and Expression Analysis (LTEA) Assay for succinate dehydrogenase complex iron sulfur subunit B (SDHB) using HepaRG (AID 2283528)
Outline: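 HepaRG cells (~100,000/well, plated 48 h) exposed in duplicate for 48 h in serum-free induction medium to 8-point half-log series from 100 uM in 0.5% DMSO; mRNA by qRT-PCR normalised to ACTB, GAPDH, POLR2A; bidirectional fit versus DMSO.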

[9] = read-out: Signal transducer and activator of transcription 3 (Homo sapiens) (UniProt P40763); test: LTEA_HepaRG_STAT3: Life Technologies and Expression Analysis (LTEA) Assay for Signal transducer and activator of transcription (STAT3) using HepaRG (AID 2283529)
Outline: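 In this transcriptional endpoint, HepaRG cultures receive test chemicals at up to 100 uM for 48 h, tested in duplicate. STAT3 mRNA is normalized to ACTB, GAPDH and POLR2A.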

[10] = read-out: solute carrier (SLCO1B1), SLCO1B1 (gene 10599); test: LTEA_HepaRG_SLCO1B1: Life Technologies and Expression Analysis (LTEA) Assay for solute carrier (SLCO1B1) using HepaRG (AID 2283530)
Outline: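 Differentiated human HepaRG cells, plated 48 h, switched to serum-free induction medium and exposed in duplicate for 48 h to 8 half-log concentrations (top 100 uM) in 0.5% DMSO. SLCO1B1 mRNA by TaqMan qRT-PCR, normalized to ACTB/GAPDH/POLR2A.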

[11] = read-out: Transforming Growth Factor (TGFA), TGFA (gene 7039); test: LTEA_HepaRG_TGFA: Life Technologies and Expression Analysis (LTEA) Assay for Transforming Growth Factor (TGFA) using HepaRG (AID 2283532)
Outline: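 Gene expression of TGFA was quantified by qRT-PCR after human HepaRG cells were treated for 48 h with test chemicals (eight concentrations, highest 100 uM, 0.5% DMSO). Activity in either direction was fitted relative to DMSO.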

[12] = read-out: Transforming Growth Factor (TGFB1), TGFB1 (gene 7040); test: LTEA_HepaRG_TGFB1: Life Technologies and Expression Analysis (LTEA) Assay for Transforming Growth Factor (TGFB1) Transporter using HepaRG (AID 2283533)
Outline: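 Differentiated human HepaRG cells in serum-free induction medium were exposed in duplicate for 48 h to eight concentrations (top 100 uM, half-log steps, 0.5% DMSO). TGFB1 mRNA was quantified by qRT-PCR, normalized to ACTB, GAPDH, POLR2A, and fitted bidirectionally against DMSO.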

TIMP1, TIMP1 (gene 7076) = test: LTEA_HepaRG_TIMP1: Life Technologies and Expression Analysis (LTEA) Assay for TIMP1 using HepaRG (AID 2283534);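 note: TaqMan qRT-PCR signal normalized to ACTB GAPDH and POLR2A housekeeping genes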
Outline: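 Differentiated human HepaRG cells in serum-free induction medium were exposed 48 h to chemicals (8 half-log concentrations, top 100 uM, 0.5% DMSO). TIMP1 mRNA was quantified by TaqMan qRT-PCR, normalized to ACTB/GAPDH/POLR2A; bidirectional fit versus DMSO.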

[13] = read-out: Tumor necrosis factor receptor 1 (TNFRSF1A), TNFRSF1A (gene 7132); test: LTEA_HepaRG_TNFRSF1A: Life Technologies and Expression Analysis (LTEA) Assay for Tumor necrosis factor receptor 1 (TNFRSF1A) using HepaRG (AID 2283535)
Outline: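 Differentiated human HepaRG cells were exposed in duplicate for 48 h in serum-free induction medium to eight concentrations (top 100 uM, half-log steps, 0.5% DMSO). TNFRSF1A mRNA was quantified by qRT-PCR, normalized to ACTB, GAPDH and POLR2A, then fitted bidirectionally against DMSO.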

[14] = read-out: Thyroid Hormone Responsive (THRSP), THRSP (gene 7069); test: LTEA_HepaRG_THRSP: Life Technologies and Expression Analysis (LTEA) Assay for Thyroid Hormone Responsive (THRSP) using HepaRG (AID 2283536)
Outline: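 Cell model: human HepaRG, approx. 100,000 cells/well, 0.5% DMSO vehicle. Exposure lasts 48 h; phenobarbital 1 mM serves as induction positive control. Gene expression is measured by qRT-PCR against three endogenous control genes.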

[15] = read-out: UDP glucuronosyltransferase (UGT1A6), UGT1A6 (gene 54578); test: LTEA_HepaRG_UGT1A6: Life Technologies and Expression Analysis (LTEA) Assay for UDP glucuronosyltransferase (UGT1A6) using HepaRG (AID 2283539)
Outline: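 Human HepaRG cells were dosed for 48 h in serum-free induction medium with 0.5% DMSO vehicle, eight-point half-log series from 100 uM, in duplicate. UGT1A6 mRNA was measured by qRT-PCR, normalized to ACTB, GAPDH, POLR2A, and fitted bidirectionally against DMSO.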

[16] = read-out: Cellular tumor antigen p53 (Homo sapiens) (UniProt P04637); test: LTEA_HepaRG_TP53: Life Technologies and Expression Analysis (LTEA) Assay for Tumor Protein P53 (TP53) using HepaRG (AID 2283537)
Outline: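 Differentiated HepaRG cells in serum-free induction medium exposed 48 h in duplicate to 8 half-log concentrations, top 100 uM, 0.5% DMSO. TP53 mRNA by TaqMan qRT-PCR (Fluidigm), normalized to ACTB, GAPDH, POLR2A; fitted bidirectionally versus DMSO.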

[17] = read-out: UDP glucuronosyltransferase (UGT1A1), UGT1A1 (gene 54658); test: LTEA_HepaRG_UGT1A1: Life Technologies and Expression Analysis (LTEA) Assay for UDP glucuronosyltransferase (UGT1A1) using HepaRG (AID 2283538)
Outline: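 mRNA induction or loss of UGT1A1, by TaqMan qRT-PCR, in duplicate HepaRG wells after 48 h exposure to half-log dilutions topping at 100 uM; DMSO (0.5%) served as baseline.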

[18] = read-out: sulfotransferase 2A1 (SULT2A1), SULT2A1 (gene 6822); test: LTEA_HepaRG_SULT2A1: Life Technologies and Expression Analysis (LTEA) Assay for sulfotransferase 2A1 (SULT2A1) using HepaRG (AID 2283531)
Outline: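 Differentiated human HepaRG cells in serum-free induction medium were exposed for 48 h to eight half-log concentrations (top 100 uM, 0.5% DMSO). SULT2A1 mRNA was measured by qRT-PCR, normalized to ACTB, GAPDH and POLR2A, and fitted bidirectionally against DMSO.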

[19] = read-out: X-box binding protein 1 (XBP1), XBP1 (gene 7494); test: LTEA_HepaRG_XBP1: Life Technologies and Expression Analysis (LTEA) Assay for X-box binding protein 1 (XBP1) using HepaRG (AID 2283540)
Outline: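 Differentiated human HepaRG cells in serum-free induction medium were exposed in duplicate for 48 h to eight half-log concentrations up to 100 uM in 0.5% DMSO. XBP1 mRNA was quantified by qRT-PCR, normalised to ACTB, GAPDH and POLR2A, with bidirectional fitting against DMSO.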

Measured: AC50

Signal transducer and activator of transcription 3 (Homo sapiens), sequence (P40763 whole entry, looked up): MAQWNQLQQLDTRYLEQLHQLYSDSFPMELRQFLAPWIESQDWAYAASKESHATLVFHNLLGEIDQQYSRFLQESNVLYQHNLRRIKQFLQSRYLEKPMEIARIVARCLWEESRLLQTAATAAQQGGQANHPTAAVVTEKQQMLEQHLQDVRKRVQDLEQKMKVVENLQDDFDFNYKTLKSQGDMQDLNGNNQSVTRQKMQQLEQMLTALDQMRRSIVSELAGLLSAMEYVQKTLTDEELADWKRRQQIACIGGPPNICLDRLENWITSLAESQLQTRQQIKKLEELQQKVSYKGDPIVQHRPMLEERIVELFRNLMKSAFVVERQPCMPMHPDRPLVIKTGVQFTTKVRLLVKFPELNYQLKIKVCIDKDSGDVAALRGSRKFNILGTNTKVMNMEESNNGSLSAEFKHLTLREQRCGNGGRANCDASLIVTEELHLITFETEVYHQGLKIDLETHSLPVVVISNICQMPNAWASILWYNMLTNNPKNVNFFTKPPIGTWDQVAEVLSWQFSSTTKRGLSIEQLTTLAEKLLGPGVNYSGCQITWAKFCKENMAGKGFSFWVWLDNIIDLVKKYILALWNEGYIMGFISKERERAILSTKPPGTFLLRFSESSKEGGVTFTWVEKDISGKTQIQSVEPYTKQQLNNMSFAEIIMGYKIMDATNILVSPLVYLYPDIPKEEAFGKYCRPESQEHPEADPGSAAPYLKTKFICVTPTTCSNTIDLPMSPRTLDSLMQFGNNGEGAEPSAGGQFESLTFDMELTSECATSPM
Nuclear factor NF-kappa-B p105 subunit (Homo sapiens), sequence (P19838 whole entry, looked up): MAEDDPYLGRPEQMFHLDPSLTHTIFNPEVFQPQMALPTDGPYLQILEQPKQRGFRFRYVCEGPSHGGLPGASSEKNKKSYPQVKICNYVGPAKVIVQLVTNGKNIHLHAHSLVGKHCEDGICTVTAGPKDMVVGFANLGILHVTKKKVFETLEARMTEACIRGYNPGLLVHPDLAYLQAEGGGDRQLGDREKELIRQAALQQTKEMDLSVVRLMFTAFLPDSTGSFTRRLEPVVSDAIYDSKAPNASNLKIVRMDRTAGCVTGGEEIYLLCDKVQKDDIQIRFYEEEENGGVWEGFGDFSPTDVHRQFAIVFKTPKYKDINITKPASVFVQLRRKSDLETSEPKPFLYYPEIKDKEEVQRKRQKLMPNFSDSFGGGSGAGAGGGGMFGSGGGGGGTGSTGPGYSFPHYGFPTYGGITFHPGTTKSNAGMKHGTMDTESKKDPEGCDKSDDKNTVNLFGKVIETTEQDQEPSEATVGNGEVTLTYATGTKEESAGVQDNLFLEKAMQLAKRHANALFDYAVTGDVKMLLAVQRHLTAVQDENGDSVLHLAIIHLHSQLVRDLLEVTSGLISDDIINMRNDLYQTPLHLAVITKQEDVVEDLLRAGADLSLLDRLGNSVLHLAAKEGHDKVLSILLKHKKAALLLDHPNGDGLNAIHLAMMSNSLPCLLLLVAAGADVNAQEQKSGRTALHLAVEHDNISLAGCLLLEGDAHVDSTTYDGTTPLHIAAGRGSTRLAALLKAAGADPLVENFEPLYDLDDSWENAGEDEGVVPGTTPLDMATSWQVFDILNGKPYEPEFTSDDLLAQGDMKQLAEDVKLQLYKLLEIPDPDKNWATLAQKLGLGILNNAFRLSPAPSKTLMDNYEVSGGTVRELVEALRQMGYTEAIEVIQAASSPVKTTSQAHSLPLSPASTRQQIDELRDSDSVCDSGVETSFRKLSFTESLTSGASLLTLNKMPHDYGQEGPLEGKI
Nuclear factor erythroid 2-related factor 2 (Homo sapiens), sequence (Q16236 whole entry, looked up): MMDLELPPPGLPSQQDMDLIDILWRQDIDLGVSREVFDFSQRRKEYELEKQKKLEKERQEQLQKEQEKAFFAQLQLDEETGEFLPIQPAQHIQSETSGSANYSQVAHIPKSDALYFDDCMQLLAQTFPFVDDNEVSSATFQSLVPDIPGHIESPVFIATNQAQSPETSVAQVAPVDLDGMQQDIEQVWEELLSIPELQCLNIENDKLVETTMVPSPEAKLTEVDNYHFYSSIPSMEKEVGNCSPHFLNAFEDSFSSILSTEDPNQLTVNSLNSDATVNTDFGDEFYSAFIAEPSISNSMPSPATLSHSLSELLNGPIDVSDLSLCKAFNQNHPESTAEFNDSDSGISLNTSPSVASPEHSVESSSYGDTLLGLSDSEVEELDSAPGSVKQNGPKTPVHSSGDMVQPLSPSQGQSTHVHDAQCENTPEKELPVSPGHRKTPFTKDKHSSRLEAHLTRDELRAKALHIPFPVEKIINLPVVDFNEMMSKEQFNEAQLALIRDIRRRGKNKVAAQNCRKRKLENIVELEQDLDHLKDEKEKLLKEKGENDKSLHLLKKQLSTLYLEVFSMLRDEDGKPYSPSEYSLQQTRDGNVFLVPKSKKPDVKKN
Cellular tumor antigen p53 (Homo sapiens), sequence (P04637 whole entry, looked up): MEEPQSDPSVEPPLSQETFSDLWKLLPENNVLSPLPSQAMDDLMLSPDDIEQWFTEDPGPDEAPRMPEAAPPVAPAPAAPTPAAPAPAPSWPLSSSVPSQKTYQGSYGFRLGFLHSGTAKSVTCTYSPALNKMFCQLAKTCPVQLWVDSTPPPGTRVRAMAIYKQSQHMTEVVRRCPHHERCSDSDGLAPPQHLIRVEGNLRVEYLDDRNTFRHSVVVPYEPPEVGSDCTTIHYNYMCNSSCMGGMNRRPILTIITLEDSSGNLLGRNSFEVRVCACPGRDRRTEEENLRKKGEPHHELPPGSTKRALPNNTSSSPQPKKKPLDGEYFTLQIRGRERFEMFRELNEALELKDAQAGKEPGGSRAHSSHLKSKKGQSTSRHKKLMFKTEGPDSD

CCCC(=O)O
not listed: [16] | [17] | [18] | [19]
inactive: all other assays above

CCOCCOCCO
not listed: [18] | [19]
inactive: all other assays above

CS(=O)(=O)c1ccc([C@@H](C[C@H]2CCC(=O)C2)C(=O)Nc2cnccn2)cc1Cl
active: [1] 1.38 µM | [2] 0.49 µM | [3] 10.1 µM | [4] 2.77 µM | [5] 0.913 µM | [6] 17.9 µM | [7] 0.738 µM | [9] 50 µM | [10] 1.01 µM | [11] 0.938 µM | [12] 1.22 µM | [13] 14.8 µM | [14] 27.2 µM | [16] 1.09 µM | [19] 1.33 µM
inactive: [8] | [18] | TIMP1, TIMP1 (gene 7076) | [15]

CC(C)c1cccc(C(C)C)c1
not listed: [14] | [16]
inactive: all other assays above

CC(=O)O[C@]1(C(C)=O)CC[C@H]2[C@@H]3C=C(Cl)C4=CC(=O)[C@@H]5C[C@@H]5[C@]4(C)[C@H]3CC[C@@]21C
active: [4] 50 µM | [7] 81.2 µM | [9] 50 µM | [10] 76.8 µM | [18] 50 µM | [15] 73.3 µM
not listed: [16] | [17] | [19]
inactive: all other assays above

CCCCCCC(C=O)=Cc1ccccc1
not listed: [16] | [18]
inactive: all other assays above

CC(=O)[C@@]1(O)CC[C@H]2[C@@H]3CCC4=CC(=O)CC[C@]4(C)[C@H]3CC[C@@]21C
active: [14] 50 µM
not listed: [8] | [16] | [17] | [18]
inactive: all other assays above
